Activity calls are given as the source filed them. Unless noted, the rule behind the calls is not given here.
Tests used:
[1] = compound effects on lung adenocarcinoma cell viability – A549, calcein-AM fluorescence, 48 h, basal, profiling panel (AID 1162); conditions: higher = more signal; note: test concentration not given here
[2] = compound effects on differentiated 3T3-L1 adipocyte viability – cell-based, 3T3-L1 adipocytes, calcein-AM fluorescence, 48 h, basal, profiling panel (AID 1163); conditions: 3T3-L1 adipocytes viability, higher = more signal; note: test concentration not given here
[3] = compound effects on hepatocellular carcinoma cell viability – HepG2, calcein-AM fluorescence, 48 h, basal, profiling panel (AID 1164); conditions: higher = more signal; note: test concentration not given here
[4] = compound effects on multiple myeloma cell viability – MM1S, calcein-AM fluorescence, 48 h, basal, profiling panel (AID 1165); conditions: higher = more signal; note: test concentration not given here
[5] = calcein-AM signal in unstimulated myeloma cells – cell-based, calcein-AM fluorescence, 48 h, PK04 Diversity Set, profiling panel (AID 1166); conditions: RPMI8226 myeloma viability, higher = more signal;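 note: cells grown under basal conditions without added stimulus; test concentration not given here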
[6] = JC-1 mitochondrial signal, unstimulated HepG2 cells – cell-based, JC-1 fluorescence, 24 h, 100 nL compound, profiling panel (AID 1167); conditions: HepG2 mitochondrial potential, higher = more signal; note: test concentration not given here
[7] = JC-1 mitochondrial signal, unstimulated adipocytes – cell-based, JC-1 fluorescence, 3T3-L1 adipocytes, 24 h, 100 nL compound, profiling panel (AID 1168); conditions: JC-1 mitochondrial fluorescence, higher = more signal, called active from +8 up or from −8 down; note: test concentration not given here
[8] = JC-1 mitochondrial signal, unstimulated myeloma cells – cell-based, JC-1 fluorescence, RPMI8226, 24 h, 100 nL compound, profiling panel (AID 1169); conditions: JC-1 mitochondrial potential fluorescence, higher = more signal; note: test concentration not given here
[9] = JC-1 mitochondrial signal, unstimulated MM1S myeloma – cell-based, JC-1 fluorescence, 24 h, 100 nL compound, profiling panel (AID 1170); conditions: MM1S mitochondrial potential, higher = more signal; note: test concentration not given here
[10] = resazurin metabolic signal in A549 cells – cell-based, resazurin fluorescence, 24 h, PK04 Diversity Set, profiling panel (AID 1171); conditions: A549 viability, higher = more signal, called active from +8 up or from −8 down; note: test concentration not given here
[11] = resazurin metabolic signal in HepG2 cells – cell-based, resazurin fluorescence, 24 h, PK04 Diversity Set, profiling panel (AID 1172); conditions: HepG2 viability, higher = more signal; note: test concentration not given here
[12] = budding yeast growth changes without added modifier – OD600, strain BY4716, 24 h, basal condition, primary screen (AID 1173); conditions: S. cerevisiae BY4716 growth, OD600, 24 h; higher = more signal, called active from +8 up or from −8 down
[13] = viability profiling in MM1S myeloma cells – cell-based, resazurin fluorescence, basal, 24 h, PK04 Diversity Set, profiling panel (AID 1174); conditions: higher = more signal, called active from +8 up or from −8 down; note: test concentration not given here
[14] = target: Dihydroorotate dehydrogenase (quinone), mitochondrial (Plasmodium falciparum (isolate 3D7)) (UniProt Q08210); experiment: inhibition of P. falciparum DHODH – biochemical, C-terminal His tag, absorbance 600 nm, primary screen (AID 1175); conditions: PfDHODH enzyme, DCIP absorbance 600 nm; higher = more signal, called active from +8 up or from −8 down;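 note: recombinant parasite enzyme with a five histidine tag at its C terminus; test concentration not given here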
[15] = inhibition of PAO1 biofilm formation – strain PAO1, LB-PBS medium, absorbance 600 nm, primary screen (AID 1176); note: test concentration not given here; conditions: P. aeruginosa PAO1 growth/biofilm, A600, 12 h; higher = more signal
[16] = growth modulation of vineyard yeast isolate – strain RM11-1a, OD600, basal, 24 h, primary screen (AID 1177);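 note: cultures grown under basal conditions with no added stressor; test concentration not given here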; conditions: S. cerevisiae RM11-1a growth, OD600, 24 h; higher = more signal, called active from +8 up or from −8 down
[17] = growth of efflux-deficient E. coli DRC39 – strain DRC39, OD650, 24 h, E. coli filamentation inducers, primary screen (AID 1178);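 note: growth measured as culture turbidity by optical density at 650 nm; test concentration not given here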; conditions: E. coli DRC39 acrAB, higher = more signal, called active from +8 up or from −8 down
[18] = growth of efflux-deficient E. coli DRC39 – strain DRC39, OD650, 48 h, E. coli filamentation inducers, primary screen (AID 1179);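 note: screen aims at cell division blockers that make cells filament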; conditions: E. coli DRC39 delta-acrAB growth, higher = more signal, called active from +8 up or from −8 down
[19] = viability profiling in RPMI8226 myeloma cells – cell-based, resazurin fluorescence, basal, 24 h, PK04 Diversity Set, profiling panel (AID 1180); conditions: higher = more signal;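 note: RPMI8826 multiple myeloma cell line at 5000 cells per well; test concentration not given here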
[20] = target: E3 ubiquitin-protein ligase XIAP (Homo sapiens) (UniProt P98170); experiment: small molecules binding XIAP protein – biophysical, small-molecule microarray, fluorescence 635 nm, primary screen (AID 1181); conditions: higher = more signal;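 note: score merges 667 nm emission and signal to noise over triplicate slides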
Sequence of E3 ubiquitin-protein ligase XIAP (Homo sapiens) (P98170 whole entry, looked up): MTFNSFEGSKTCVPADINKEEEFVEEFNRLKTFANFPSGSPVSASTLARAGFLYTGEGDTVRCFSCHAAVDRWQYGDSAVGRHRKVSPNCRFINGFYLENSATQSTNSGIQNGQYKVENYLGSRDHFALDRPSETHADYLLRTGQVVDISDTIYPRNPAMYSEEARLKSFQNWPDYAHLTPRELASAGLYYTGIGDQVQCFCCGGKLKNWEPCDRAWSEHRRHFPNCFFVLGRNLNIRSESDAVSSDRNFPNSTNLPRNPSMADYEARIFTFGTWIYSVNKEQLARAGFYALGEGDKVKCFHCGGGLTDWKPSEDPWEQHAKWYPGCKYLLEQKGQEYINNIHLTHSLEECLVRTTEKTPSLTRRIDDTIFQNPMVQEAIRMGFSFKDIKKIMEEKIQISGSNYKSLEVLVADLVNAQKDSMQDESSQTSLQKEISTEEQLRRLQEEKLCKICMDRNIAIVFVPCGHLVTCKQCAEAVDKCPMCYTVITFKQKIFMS

Sequence of Dihydroorotate dehydrogenase (quinone), mitochondrial (Plasmodium falciparum (isolate 3D7)) (Q08210 whole entry, looked up): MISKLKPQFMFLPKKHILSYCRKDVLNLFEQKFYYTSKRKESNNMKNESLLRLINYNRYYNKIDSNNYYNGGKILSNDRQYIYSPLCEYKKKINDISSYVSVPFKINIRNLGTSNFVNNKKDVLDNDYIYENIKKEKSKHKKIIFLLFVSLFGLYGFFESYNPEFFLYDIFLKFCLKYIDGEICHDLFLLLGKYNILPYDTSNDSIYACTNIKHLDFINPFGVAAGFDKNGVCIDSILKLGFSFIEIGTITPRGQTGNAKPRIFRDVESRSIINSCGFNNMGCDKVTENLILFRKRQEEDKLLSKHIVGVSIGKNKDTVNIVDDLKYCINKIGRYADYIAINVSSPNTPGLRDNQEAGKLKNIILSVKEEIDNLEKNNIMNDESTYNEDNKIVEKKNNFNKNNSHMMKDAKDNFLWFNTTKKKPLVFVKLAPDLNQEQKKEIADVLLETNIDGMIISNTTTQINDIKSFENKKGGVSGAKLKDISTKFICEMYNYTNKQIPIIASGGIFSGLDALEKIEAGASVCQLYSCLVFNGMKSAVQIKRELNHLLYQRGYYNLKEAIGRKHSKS

SMILES: CC(C)c1ccc(NN2C(C(O)C(C)C)C=CC3C(=O)N(c4ccccc4)C(=O)C32)cc1 (stereo not given)
- z-score [1]: -0.149
- z-score [2]: -0.0009
- z-score [3]: -0.463
- z-score [4]: -0.871
- z-score [5]: -0.542
- z-score [6]: -0.419
- z-score [7]: -1.52 (inactive)
- z-score [8]: -0.692
- z-score [9]: 0.54
- z-score [10]: -1.28 (inactive)
- z-score [11]: -1.65
- z-score [12]: -0.619 (inactive)
- z-score [13]: -0.331 (inactive)
- composite z-score [14]: 0.974 (inactive)
- z-score [15]: 0.711 (inactive)
- z-score [16]: 1.57 (inactive)
- z-score [17]: 0.0582 (inactive)
- z-score [18]: -0.303 (inactive)
- z-score [19]: 0.0438
- composite z-score [20]: 0.132

SMILES: CN1C(=O)[C@]2(CCC(=O)OC(C)(C)C)N=C(c3ccc(OCCCO)cc3)O[C@@H]2c2ccccc21
- z-score [1]: -0.024
- z-score [2]: 0.834
- z-score [3]: -0.54
- z-score [4]: -0.964
- z-score [5]: -3.26
- z-score [6]: 1.29
- z-score [7]: 1.41 (inactive)
- z-score [8]: -0.931
- z-score [9]: 0.129
- z-score [10]: -0.877 (inactive)
- z-score [11]: 0.476
- z-score [12]: 0.997 (inactive)
- z-score [13]: -1.67 (inactive)
- composite z-score [14]: 0.42 (inactive)
- z-score [15]: -0.441 (inactive)
- z-score [16]: 1.09 (inactive)
- z-score [17]: 1.01 (inactive)
- z-score [18]: 0.679 (inactive)
- z-score [19]: -1.56
- composite z-score [20]: 0.312

SMILES: COc1cc2c(cc1O)C(c1ccc(CN3CCCC3)cc1)N(Cc1cccc(OC(F)(F)F)c1)CC2 (stereo not given)
- z-score [1]: -4.78
- z-score [2]: 0.0154
- z-score [3]: -5.64
- z-score [4]: -3.22
- z-score [5]: -4.48
- z-score [6]: -3.43
- z-score [7]: 1.04 (inactive)
- z-score [8]: -0.955
- z-score [9]: -2.64
- z-score [10]: -4.45 (inactive)
- z-score [11]: -2.98
- z-score [12]: -16.5 (active)
- z-score [13]: -9.24 (active)
- composite z-score [14]: 0.364 (inactive)
- z-score [15]: -0.103 (inactive)
- z-score [16]: -1.66 (inactive)
- z-score [17]: -4.72 (inactive)
- z-score [18]: -3.03 (inactive)
- z-score [19]: -6.78
- composite z-score [20]: 0.0673

SMILES: COCCOC(=O)N1C(=O)[C@@]2(c3cc(C#Cc4ccc(OC)cc4)ccc31)[C@H](C(=O)N1CCCCCCC1)[C@H]1C(=O)O[C@H](c3ccccc3)[C@H](c3ccccc3)N1[C@@H]2c1ccccc1OCCO
- z-score [1]: -0.198
- z-score [2]: 1.05
- z-score [3]: 0.383
- z-score [4]: -0.197
- z-score [5]: -0.417
- z-score [6]: 0.617
- z-score [7]: 3.29 (inactive)
- z-score [8]: -0.16
- z-score [9]: -0.845
- z-score [10]: 0.122 (inactive)
- z-score [11]: -0.107
- z-score [12]: 1.88 (inactive)
- z-score [13]: -0.0216 (inactive)
- composite z-score [14]: -0.267 (inactive)
- z-score [15]: 2.36 (inactive)
- z-score [16]: 3.2 (inactive)
- z-score [17]: -0.609 (inactive)
- z-score [18]: -0.399 (inactive)
- z-score [19]: -0.429
- composite z-score [20]: 0.89

SMILES: [N-]=[N+]=NCc1ccccc1C[C@]1(C(=O)N2CCOCC2)N=C(c2ccc(OCCCO)cc2)O[C@H]1c1ccccc1CN=[N+]=[N-]
- z-score [1]: 0.869
- z-score [2]: 0.577
- z-score [3]: 0.74
- z-score [4]: -1.47
- z-score [5]: -2.29
- z-score [6]: 1.24
- z-score [7]: 1.04 (inactive)
- z-score [8]: -1.18
- z-score [9]: 0.233
- z-score [10]: -0.768 (inactive)
- z-score [11]: 0.133
- z-score [12]: 1.06 (inactive)
- z-score [13]: -0.481 (inactive)
- composite z-score [14]: 1.21 (inactive)
- z-score [15]: 0.948 (inactive)
- z-score [16]: 2.39 (inactive)
- z-score [17]: 1.67 (inactive)
- z-score [18]: 0.93 (inactive)
- z-score [19]: -1.11
- composite z-score [20]: 0.411

SMILES: CCCCCN1CC=CC23O[C@@H]4C=CCOC(=O)[C@@H]4[C@H]2C(=O)N(CCCCCO)[C@@H]3C1=O (stereo not given in full)
- z-score [1]: -0.438
- z-score [2]: -0.28
- z-score [3]: -1.03
- z-score [4]: 1.27
- z-score [5]: -1.6
- z-score [6]: -0.012
- z-score [7]: 0.211 (inactive)
- z-score [8]: 0.85
- z-score [9]: 0.876
- z-score [10]: -0.0947 (inactive)
- z-score [11]: 0.773
- z-score [12]: -0.284 (inactive)
- z-score [13]: -0.295 (inactive)
- composite z-score [14]: -1.09 (inactive)
- z-score [15]: 0.441 (inactive)
- z-score [16]: -0.196 (inactive)
- z-score [17]: -0.151 (inactive)
- z-score [18]: -0.352 (inactive)
- z-score [19]: 0.0715
- composite z-score [20]: -0.244

SMILES: C=CCC(OC(C)=O)[C@@H]1[C@@H](N(Cc2ccc(-c3cccc(C(F)(F)F)c3)o2)C(=O)Cc2ccc(F)cc2)c2cc(OCCCO)ccc2N1C(=O)c1ccc2ccccc2n1 (stereo not given in full)
- z-score [1]: 0.0993
- z-score [2]: 0.639
- z-score [3]: 0.722
- z-score [4]: -0.911
- z-score [5]: -0.733
- z-score [6]: 2.09
- z-score [7]: 0.484 (inactive)
- z-score [8]: -0.134
- z-score [9]: 0.143
- z-score [10]: 0.14 (inactive)
- z-score [11]: 0.286
- z-score [12]: 0.441 (inactive)
- z-score [13]: 0.229 (inactive)
- composite z-score [14]: -0.235 (inactive)
- z-score [15]: 0.927 (inactive)
- z-score [16]: -0.116 (inactive)
- z-score [17]: -0.36 (inactive)
- z-score [18]: -0.15 (inactive)
- z-score [19]: -0.128
- composite z-score [20]: 0.0454

SMILES: C=CC[C@]1(C(=O)NCc2ccccc2)COC(c2ccc(OCCCO)cc2)=N1
- z-score [1]: -0.555
- z-score [2]: 0.548
- z-score [3]: -2.51
- z-score [4]: -2.01
- z-score [5]: -0.953
- z-score [6]: -3.22
- z-score [7]: -0.436 (inactive)
- z-score [8]: -0.4
- z-score [9]: -0.107
- z-score [10]: -0.256 (inactive)
- z-score [11]: -0.137
- z-score [12]: -1.92 (inactive)
- z-score [13]: -1.4 (inactive)
- composite z-score [14]: -0.267 (inactive)
- z-score [15]: -0.0025 (inactive)
- z-score [16]: 0.02 (inactive)
- z-score [17]: 0.729 (inactive)
- z-score [18]: -0.145 (inactive)
- z-score [19]: -0.874
- composite z-score [20]: 0.001

SMILES: CC(C)(C)OC(=O)CC[C@]1(C(=O)N2CCOCC2)N=C(c2ccc(OCCCO)cc2)O[C@H]1c1ccccc1CN=[N+]=[N-]
- z-score [1]: -0.385
- z-score [2]: 0.0723
- z-score [3]: 0.209
- z-score [4]: -0.411
- z-score [5]: -0.563
- z-score [6]: 0.432
- z-score [7]: -0.0219 (inactive)
- z-score [8]: -0.166
- z-score [9]: -0.324
- z-score [10]: 0.734 (inactive)
- z-score [11]: 0.125
- z-score [12]: -0.0255 (inactive)
- z-score [13]: -0.362 (inactive)
- composite z-score [14]: -0.0668 (inactive)
- z-score [15]: 1.78 (inactive)
- z-score [16]: -0.459 (inactive)
- z-score [17]: 0.565 (inactive)
- z-score [18]: 0.088 (inactive)
- z-score [19]: 0.0933
- composite z-score [20]: 0.0159

From PubChem BioAssay
